Experimental data as given in PubChem BioAssay AID2314 (National Center for Advancing Translational Sciences (NCATS), 2010).
The campaign covered roughly 300,000 compounds. About 37,000 (12%) were called active. The full list was thinned out, with actives kept by preference. A number with no mark means an inactive call. Rule as the data show it: active = max response mostly above about 13% (no sharp cut-off); inactive = mostly below about 14%.

Experiment: Cycloheximide Counterscreen for Small Molecule Inhibitors of Shiga Toxin; also: read at 38.3 µM for the half of the compounds with a filed dose; 0% is about no effect
Settings: cell reporter, cycloheximide protein synthesis inhibition counterscreen; active compounds read high

Row | Structure (SMILES) | max response
1 | O=C1c2ccccc2C(Nc2ccc3c(c2)OCCO3)N1Cc1ccco1 (stereo unspecified) | 86.7% (active)
2 | Cc1c(C(=O)N2CCOCC2)[nH]c2ccc(OCc3ccccc3)cc12 | 0.995%
3 | CSc1nc(-c2ccco2)nn1C(=O)c1ccccc1Cl | 1.46%
4 | CC(C)OC(=O)c1ccc(COc2ccc3ccc(=O)oc3c2)o1 | 22.4%
5 | CCn1c2ccccc2c2cc(NC(=O)CNC)ccc21 | -0.552%
6 | O=C(Cn1nc(C(=O)O)c2ccccc2c1=O)Nc1ccc(F)cc1 | 5.62%
7 | COc1ccc(CCNCc2c(-c3ccccc3)n(C)c3ccccc23)cc1 | -3.43%
8 | CCOc1cc(NC(=O)CCl)c(OCC)cc1NC(C)=O | -3.13%
9 | CCN(CC)CCCNC(=O)c1cn(C)c2ccc(S(=O)(=O)N(C)C3CCCCC3)cc2c1=O | -5.84%
10 | Cc1nnsc1C(=O)N/N=C/c1ccccc1Cl | -0.513%
11 | COc1cccc(NC(=O)CSc2nnc(Cc3ccc(OC)c(OC)c3)o2)c1 | -3.54%
12 | COCc1c(C(=O)N/N=C(\C)c2ccncc2)nnn1-c1nonc1N | -0.414%
13 | Cc1cc(CO)nn1-c1ccc([N+](=O)[O-])cc1 | -1.2%
14 | COc1ccc(C(=O)N[C@H](C(=O)NCc2ccccc2)C(C)C)cc1 | 1.24%
15 | CCOC(=O)/C(=N\Nc1cc(Cl)ccc1Cl)N1CCN(C)CC1 | -1.84%
16 | Cc1oc(-c2ccccc2Cl)[n+]([O-])c1C | -1.24%
17 | NC(=O)C(Cc1ccccc1)NC(=O)C12CC3CC(CC(C3)C1)C2 (stereo unspecified) | 0.275%
18 | CCOC(=O)C1CCN(C(=O)Nc2ccc(Cl)cc2)CC1 | 12.6%
19 | O=C(NC1CCCCC1)C1CCC(CNS(=O)(=O)c2ccccc2)CC1 (stereo unspecified) | -1.26%
20 | CCc1nn(CC(=O)N2CCN(c3cc(C)ccc3C)CC2)c(=O)c2cc3occc3n12 | -8.63%
21 | FC(F)(F)c1cccc(N/N=C/c2ccccc2)c1 | 41.1% (active)

Row | Structure (SMILES) | max response
22 | CCOc1cc(NC(=S)NCc2ccco2)c(OCC)cc1NC(=O)c1ccco1 | 6.2%
23 | Cc1ccc(S(=O)(=O)NCCC(=O)Nc2cccc(S(N)(=O)=O)c2)cc1C | -4.85%
24 | Cn1c(=O)[nH]c(=O)c2c1[nH]c(=S)n2Cc1ccccc1 | -6.84%
25 | Cc1ccc2[nH]c(=O)c(CN(C)S(=O)(=O)c3cccc4nonc34)cc2c1 | -10.5%
26 | CC(=O)c1ccc(NC(=O)c2ccc(-n3cncn3)c([N+](=O)[O-])c2)cc1 | 5.03%
27 | Cc1cc(C(=O)NCCCc2ccccc2)no1 | 13.1% (active)
28 | Cn1c(=O)n(C)c2cc(S(=O)(=O)N3CCCc4ccccc43)ccc21 | -0.606%
29 | O=Cc1c(NCCCN2CCCC2=O)c2ccccc2[nH]c1=O | -2.01%
30 | CCN(CC)c1ccc(C(=O)OCC(=O)c2ccco2)cc1 | 7.36%
31 | Cc1cc(Cl)ccc1OCCCC(=O)Nc1cccc(-n2cnnn2)c1 | 1.51%
32 | CCC(=O)Nc1ccc2nn(-c3ccc(F)cc3)nc2c1 | 48.7% (active)
33 | NC(=O)c1ccccc1N=Cc1ccc2ccccc2c1 | 38.3% (active)
34 | COC(=O)C(C)C1Sc2ccccc2NC1=O (stereo unspecified) | -1.04%
35 | Cc1nc(/N=C(\N)NC(=O)NC2CCCCC2)nc2ccccc12 | 8.1%
36 | COc1ccc(C2=Nn3c(nnc3-c3ccccc3O)SC2)cc1 | 38.9% (active)
37 | Cc1cccc(OCC(=O)NCCCNC(=O)c2ccccn2)c1 | -3.32%
38 | CCC(C)NC(=O)c1cc(Cl)ccc1OC (stereo unspecified) | 5.03%
39 | CS(=O)(=O)Nc1cccc(-c2cn3ccccc3n2)c1 | 19.3% (active)
40 | CN(C)/C=C(/C(=O)c1ccc(Cl)cc1)S(=O)(=O)c1ccccc1 | 50.5% (active)
41 | CCOc1ccc2c(c1)C(c1ccc(C)cc1)=NNC(c1ccc(C)cc1)=N2 | 54.8% (active)
42 | O=C(CN(C(=O)c1csnn1)c1cccc(Cl)c1)NC1CCCC1 | 4.33%

Row | Structure (SMILES) | max response
43 | COc1ccc(N2CCN(C(=O)CCc3nc(-c4ccc(C)cc4)no3)CC2)cc1 | -3.69%
44 | CS(=O)(=O)c1ccc(Cl)c(NC(=O)Nc2ccccc2)c1 | -1.05%
45 | NNC(=O)CNC(c1ccccc1)c1cc(Cl)ccc1NC(=O)c1ccccc1 (stereo unspecified) | -3.14%
46 | O=C(COC(=O)/C=C/c1cccs1)NC1CCCCC1 | -0.796%
47 | Cc1ccc2nc(S(=O)(=O)O)[nH]c2c1 | -7.91%
48 | O=Cc1ccc(Oc2cccc(C(F)(F)F)c2)nc1 | 15%
49 | COc1ccccc1N1CCN(c2ccc([N+](=O)[O-])nc2)CC1 | 12.7%
50 | CCCCC(=O)Nc1cc(C)c2c(=O)oc3ccccc3c2n1 | 10.7%
51 | CC(=O)c1ccc(NC(=O)Cn2c(=O)oc3ccccc32)cc1 | 0.709%
52 | COc1ccc(S(=O)(=O)N/N=C\c2ccc(OC)c(COc3ccc(C)cc3[N+](=O)[O-])c2)cc1 | -1.1%
53 | O=C(CN1CCN(S(=O)(=O)c2ccc(F)cc2)CC1)NC1CC1 | 1.9%
54 | CN(C(=O)CSc1nnnn1-c1ccccc1)C1CCCCC1 | 17.1% (active)
55 | O/N=C(\C[n+]1ccccc1)c1ccc(Br)cc1 | -6.18%
56 | CC1=C(/C=C/C(C)=C/C=C/C(C)=C/C=C/C=C(C)/C=C/C=C(C)/C=C/C(=O)[C@]2(C)C[C@@H](O)CC2(C)C)C(C)(C)C[C@H](O)C1 | 9.8%
57 | COC(=O)c1ccc(NCC(=O)c2ccccc2)cc1 | 29.7% (active)
58 | CCc1ccc(N2CC(O)=C(c3nc4ccccc4c(=O)[nH]3)C2=N)cc1 | 4.62%
59 | COc1ccccc1OCCNC(=O)c1cc([N+](=O)[O-])cc([N+](=O)[O-])c1 | 6.58%
60 | O=S(=O)(c1cccc(Cn2nnc(-c3ccc(F)cc3)n2)c1)N1CCOCC1 | -2.1%
61 | CCOc1ccc(OCC)c(-c2c(=O)n(OCc3ccc(Cl)cc3)c3ccccc3[n+]2[O-])c1 | -2.89%
